These results are taken from ChEMBL document CHEMBL3433997, “St. Jude Leishmania screening dataset” (2016).

Usually inhibition stands for the drop in the measured response relative to a control, in per cent.

Each structure is given as a SMILES string.

Common to all, as to type: functional
In assay [1] the target is Solute carrier family 2, facilitated glucose transporter member 1 (Homo sapiens) (UniProt P11166). The assay is described as follows: ST_JUDE_LEISH: Cytotoxicity at 2uM final concentration against transgenic Leishmania Mexicana promastigotes LmGLUT1 that are glucose transport deficient and complemented with the human glucose transporter GLUT1. Activity is measured by DNA content using SYBR green in vitro.
Sequence of Solute carrier family 2, facilitated glucose transporter member 1 (Homo sapiens) (P11166 whole entry): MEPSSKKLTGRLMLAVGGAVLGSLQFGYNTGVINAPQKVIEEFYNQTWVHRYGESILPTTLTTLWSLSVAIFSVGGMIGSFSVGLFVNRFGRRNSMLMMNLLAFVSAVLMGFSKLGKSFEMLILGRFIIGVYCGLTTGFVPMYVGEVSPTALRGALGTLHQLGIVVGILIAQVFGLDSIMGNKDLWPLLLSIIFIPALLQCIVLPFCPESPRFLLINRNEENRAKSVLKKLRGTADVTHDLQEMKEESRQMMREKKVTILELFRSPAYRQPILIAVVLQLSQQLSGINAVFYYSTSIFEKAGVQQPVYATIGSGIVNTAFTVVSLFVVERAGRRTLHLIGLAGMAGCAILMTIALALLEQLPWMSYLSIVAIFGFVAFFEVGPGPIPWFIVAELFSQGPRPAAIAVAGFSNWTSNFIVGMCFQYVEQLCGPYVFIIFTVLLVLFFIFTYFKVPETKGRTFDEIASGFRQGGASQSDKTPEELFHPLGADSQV

Assay [2] concerns the target Hexose transporter 1 (Plasmodium falciparum) (UniProt O97467). The assay is described as follows: ST_JUDE_LEISH: Cytotoxicity at 2uM final concentration against transgenic Leishmania Mexicana promastigotes LmPfHT that are glucose transport deficient and complemented with the Plasmodium falciparum hexose transporter. Activity is measured by DNA content using SYBR green in vitro.

The target in assay [3] is Glucose transporter (Leishmania mexicana) (UniProt O61059). As to the kind of experiment: ST_JUDE_LEISH: Cytotoxicity at 2uM final concentration against transgenic Leishmania Mexicana promastigotes LmGT2 that are glucose transport deficient and complemented with the L. Mexicana glucose transporter 2. Activity is measured by DNA content using SYBR green in vitro.

For the molecule `N=C(N)Nc1nc(-c2cccc(NC(=O)NCc3ccc(OC(F)(F)F)cc3)c2)cs1`, the inhibition in assay [1] stood at 1.51%; in assay [2], 0.95%; in assay [3], 0.07%.
Consider `Fc1cc(Cl)ccc1Nc1ccnc2cc(-c3ccc(CN4CCNCC4)o3)ccc12`, for which the inhibition came to 1.02% in assay [1], 1.16% in assay [2] and 1.34% in assay [3].
For `Nc1c2c(nc3ccc(C(=O)Nc4ccccc4)cc13)CCCC2`, the inhibition amounted to 4.09% in assay [1], 3.96% in assay [2] and 3.87% in assay [3].
As for `CN1CCN(CCNc2c3ccccc3nc3c2ccc2ccccc23)CC1`, the inhibition in assay [1] came out at 84.6%; in assay [2] it was 88%; in assay [3], 81.5%.
As for `COc1cc(NC2=C(c3ccccc3)C(=O)c3ccccc32)ccn1`, the results for the inhibition in assay [1], in assay [2] and in assay [3] were 4.66%, 2.03% and 1.41%, respectively.
For `CC(CN1CCN(C)CC1)C(=O)Nc1cccc(-c2ccc(-c3nc4cc(F)ccc4[nH]3)cc2)c1` (stereo unspecified) the same measures were 4.67%, 3.13% and 2.7%.
For `Cc1cc(C(=O)Nc2ccc3c(c2)CCN3C2CCN(Cc3ccc(O)cc3)C2)no1` (stereo unspecified) the same measures were 4.29%, 5.39% and 2.38%.
`O=C(CN(c1cccc(C(F)(F)F)c1)S(=O)(=O)c1ccc(Cl)cc1)NCCC(c1ccccc1)c1ccccc1`: the figures for the inhibition in assay [1], in assay [2] and in assay [3] were -0.18%, -0.47% and -2.89%, respectively.
On to `O=c1cc(N2CCCNCC2)c(Cl)nn1Cc1ccc(NS(=O)(=O)c2ccc(Oc3ccccc3)cc2)cc1`, for which the inhibition was found to be 10.6% in assay [1], 8% in assay [2] and 8.55% in assay [3].
As to `CCOc1ccc(C(Cc2ccccc2)NC(=O)c2cccnc2)cc1OCC` (stereo unspecified), the inhibition was 0.79% in assay [1], -2.62% in assay [2] and -0.89% in assay [3].
As to `O=C(Nc1ccc(CCNCCCc2ccccc2)cc1)Nc1ccc(Cl)c(Cl)c1`, the inhibition is -0.55% in assay [1], -0.63% in assay [2] and -1.86% in assay [3].
For `CCNc1cc(C(=O)N[C@@H](Cc2ccc(F)c(F)c2)[C@H](O)CNCc2cccc(OC)c2)cc(N2CCCCS2(=O)=O)c1`, the inhibition in assay [1] is -0.26%; in assay [2], 0.17%; in assay [3] it was -0.12%.
For `CCc1ccc(O)c(-c2cc(C(=O)Nc3cccnc3)[nH]n2)c1` the same measures were 1.69%, 0.53% and 2.29%.
The matching figures for `COc1ccc(Nc2ncc(Cl)c(Nc3cccnc3C(N)=O)n2)cc1N1CCN(C)CC1`: 89.9%, 92.6% and 85.9%.
For `CCN(CCCN1CCCCC1)c1cc(C)nc(Nc2cccc(OC(F)(F)F)c2)n1` the same measures were 1.17%, 1.62% and 2.65%.
Take `CCC1CN(CCCn2c3ccccc3c3ccccc32)C(CC)CN1` (stereo unspecified): the inhibition was -0.46% in assay [1], -0.59% in assay [2] and -0.18% in assay [3].
The matching figures for `COc1cc(C(=O)NC2CCc3ccccc32)cc(Cl)c1OC` (stereo unspecified): -4.04%, -0.96% and -0.41%.
The matching figures for `CCOC(=O)C1=C(C)N=c2sc(=Cc3cc(Cl)ccc3O)c(=O)n2C1c1ccc(OC)cc1` (stereo unspecified): -0.92%, 0% and 0.91%.
For `CC(=O)N(C)C1CCN(Cc2ccc(-c3cccc(-c4nc5cc(F)ccc5[nH]4)c3)cc2)C1` (stereo unspecified), the inhibition was 1.27% in assay [1], -0.26% in assay [2] and 1.68% in assay [3].
The matching figures for `O=C(Nc1ccc(Oc2ccccc2)cc1)N1CCC(CCN2CCC(c3c[nH]c4ccccc34)CC2)CC1`: 4.42%, 2.98% and 5.21%.
The matching figures for `Nc1nc(N)c2c(Oc3ccc(Cl)c(Cl)c3)cccc2n1`: 0.48%, -0.05% and -3.94%.
For `CC(C)N(CCOc1ccc2c(c1)N(C(=O)Nc1ccc(Cl)c(Cl)c1)CC2)C(C)C` the same measures were -0.91%, 0.27% and -4.18%.
For the molecule `O=C(NCCCCN1CCC(c2ccc(OC(F)(F)F)cc2)CC1)c1ccc(NC(=O)c2ccc(Cl)cc2)cc1`, the inhibition was -1.27% in assay [1], 0.81% in assay [2] and -1.72% in assay [3].
For `O=C(Nc1cccc(CN2CCCN(Cc3ccc4c(c3)OCO4)CC2)c1)c1ccc(Cl)c(Cl)c1` the same measures were 6.43%, 5.95% and 8.61%.
The matching figures for `CN1CCC(C(=O)N(Cc2ccc(-c3ccc(CNCCc4ccc(S(C)(=O)=O)cc4)cn3)cc2)Cc2ccc3c(c2)OCO3)CC1`: 2.03%, 0.87% and 3.77%.
With `COc1ccc(-c2nc(NC(=O)CS(=O)(=O)c3ccccc3)sc2C)cc1`, the inhibition worked out at 8.8% in assay [1], 4.92% in assay [2] and 1.25% in assay [3].
For `COc1ccc2ccccc2c1CNCC1CCN(CC2CCCCC2)CC1` the same measures were 1.54%, -0.57% and -1.88%.
The matching figures for `CCCC(C)NC(=O)C(N)Cc1cccc(I)c1` (stereo unspecified): 1.78%, -1% and 1.85%.
For `CCCCNc1c(C(=O)OCC)c(C)nc2c1[nH]c1ccccc12` the same measures were 3.19%, 4.14% and -0.65%.
On to `CCN(CCCN1CCCCC1)c1cc(C)nc(Nc2ccc(Oc3ccccc3)cc2)n1`, for which the inhibition in assay [1] came to 5.66%; in assay [2], 5.07%; in assay [3] it was 5.44%.
For `Cc1ccc(S(=O)(=O)N(CCCNCc2cccc(O)c2)c2ccccc2)cc1` the same measures were 9.85%, 6.1% and 7.86%.
For `CC(C)Cn1c(Sc2ccc(C#N)c([N+](=O)[O-])c2)nnc1-c1ccccc1Cl` the same measures were 3.45%, 4.02% and -0.31%.
For `Cc1cccc2nc(-c3ccc(-c4cccc(CNCCCNS(C)(=O)=O)c4)s3)[nH]c12` the same measures were 0.75%, 2.35% and -2.06%.
For `CCNC(=O)Nc1ccc(N(C)c2ccnc(NC3CC3)n2)cc1`, the inhibition in assay [1] was 5.12%; in assay [2], 3.87%; in assay [3] it was 5.35%.
As to `CC1SC(=S)NC1C(=O)O` (stereo unspecified), the inhibition is -1.93% in assay [1], 0.57% in assay [2] and 0.24% in assay [3].
The matching figures for `Cc1ccc(C)c(S(=O)(=O)NCC2CCN(Cc3ccc(O)cc3)CC2)c1`: 41.3%, 7.78% and -2.61%.
The matching figures for `CN1CCN(c2cc(-c3ccncc3)nc(-c3cccnc3)n2)CC1`: 5.17%, 3.27% and 3%.
